Data as given in PubChem BioAssay AID1903 (Southern Research Specialized Biocontainment Screening …, 2009).
The whole screen tested about 310,000 compounds, of which about 1,200 (0.39%) were called active. The rule behind the calls is not given here. Only a sample is shown. Potency and affinity values are given separately.

molecular target: Large T antigen (Simian virus 40) (UniProt P03070); assay: TAg ATPase/helicase activity blockers – biochemical (AID 1903); details: SV40 large T antigen ATPase/helicase inhibition assay; at 20 µM; hits give high values
Sequence (P03070 whole entry, looked up): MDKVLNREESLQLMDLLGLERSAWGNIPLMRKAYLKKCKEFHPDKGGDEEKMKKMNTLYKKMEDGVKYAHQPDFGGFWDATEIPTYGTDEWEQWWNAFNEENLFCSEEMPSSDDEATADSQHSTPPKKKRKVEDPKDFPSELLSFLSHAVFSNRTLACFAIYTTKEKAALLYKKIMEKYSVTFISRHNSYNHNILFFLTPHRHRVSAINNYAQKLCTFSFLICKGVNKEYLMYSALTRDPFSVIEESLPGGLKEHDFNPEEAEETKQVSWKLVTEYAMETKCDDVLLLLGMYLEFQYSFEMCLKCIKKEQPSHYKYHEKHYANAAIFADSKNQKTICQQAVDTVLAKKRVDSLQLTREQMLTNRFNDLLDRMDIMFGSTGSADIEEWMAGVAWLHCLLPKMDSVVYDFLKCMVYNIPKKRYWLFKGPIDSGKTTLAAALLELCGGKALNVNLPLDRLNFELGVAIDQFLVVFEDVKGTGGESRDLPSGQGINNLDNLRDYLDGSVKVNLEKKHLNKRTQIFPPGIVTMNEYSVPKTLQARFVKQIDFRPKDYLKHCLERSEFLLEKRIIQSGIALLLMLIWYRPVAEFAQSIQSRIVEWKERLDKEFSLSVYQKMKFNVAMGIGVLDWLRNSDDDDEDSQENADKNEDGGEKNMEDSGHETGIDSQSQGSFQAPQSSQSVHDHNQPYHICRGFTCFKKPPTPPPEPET

inhibition, inactive:
CC(=O)CC1(C)OC(N)=C(C#N)C1(C#N)C#N (stereo not given) 5.62%
N#Cc1ccc(C(=O)Nc2cc(-c3ccccc3)nn2-c2ccccc2)cc1 2.51%
Cc1cc(-c2sccc2C)nc(-n2cccc2)n1 1.14%
O=C1Nc2ccccc2Nc2ccccc21 0.33%
Cc1ccc(N=C2CCCCCN2C)c(C#N)c1 15.4%
CCN(CC)CCC(=O)N1c2ccccc2CCc2ccc(NC(=O)OC)cc21 6.36%
COC(=O)/C(=C\Nc1ccc(Cl)cc1Cl)NC(=O)c1ccc(Cl)cc1Cl 6.46%
COc1ccc(/C=C2/SC(=S)N(n3c(C)ccc3C)C2=O)cc1 12.7%
COc1ccc(/C=N/NC(=O)COc2cccc3cccnc23)cc1OC 16.2%
O=C(COc1cccc2cccnc12)N/N=C/c1ccccc1O 0.79%
O=C(CSc1cccc2cccnc12)N/N=C/c1ccc(F)cc1 5.35%
COc1cccc(/C=N/NC(=O)CSc2cccc3cccnc23)c1 14.4%
O=C(N/N=C/c1ccccc1Br)c1ccc(CSc2cccc3cccnc23)cc1 8.68%
NNC(=O)c1ccc(CSc2cccc3cccnc23)cc1 8.28%
O=C(CSc1cccc2cccnc12)N/N=C/c1cccc(O)c1 3.2%
O=C(CSc1cccc2cccnc12)N/N=C/c1ccncc1 13.8%
COc1ccc(NC(=O)CN(C)C(=O)Cc2ccc3c(c2)OCCO3)cc1 4.23%
CSCC(=O)N1CCc2ccc(NC(=O)c3ccccc3Cl)cc2C1 3.34%
COc1ccccc1NC(=O)CCS(=O)(=O)c1cc2c(cc1Cl)NC(=O)CO2 -2.36%
Cn1nc(C(=O)NC2=NCCS2)ccc1=O 16.5%
CC1(C)CC(NC(=O)COc2ccc3ccccc3c2)CC(C)(C)N1 12.2%
COc1ccc(NC(=O)CSc2nc3sc(C)cc3c(=O)n2C)cc1 8.62%
CC(CC(=O)NC(C)c1ccc2c(c1)OCCO2)c1ccccc1 (stereo not given) 7.67%
O=S(=O)(c1ccccc1OC(F)(F)F)N1CCN(c2ccnc3cc(Cl)ccc23)CC1 4.46%
Cc1nc(=O)c(-c2ccccc2)c(C)n1Cc1ccccc1 1.9%
O=C(COc1ccccc1[N+](=O)[O-])N/N=C/c1ccc(O)c([N+](=O)[O-])c1 7.71%
O=C(COc1ccccc1[N+](=O)[O-])N/N=C/c1ccncc1 25.8%
CCc1cc2c(NCc3ccccc3)nc(C)nc2s1 17.6%
Cc1cc2c(Nc3ccccc3)ncnc2s1 -2.89%
Cc1cc2c(Nc3cccc(O)c3)ncnc2s1 26.2%
CCc1cc2c(Nc3ccccc3O)nc(C)nc2s1 9.83%
O=C(OCc1nnc(-c2ccccc2)o1)c1ccc(CO)cc1 3.3%
CCO[C@H]1OC(C(=O)NCc2nc3ccccc3[nH]2)=C[C@@H](c2ccccc2)[C@@H]1CCCO 1.96%
CCOc1ccc(C(=O)OCC(=O)c2c(N)n(C)c(=O)n(C)c2=O)cc1OCC 1.22%
COc1ccc(C(=O)OCC(=O)c2c(N)n(C)c(=O)n(C)c2=O)cc1OC -4.08%
O=C(NC(=S)Nc1ccc(S(=O)(=O)N2CCCCC2)cc1)c1ccc(Cl)cc1 1.56%
COC(=O)c1ccc(CN2C(=O)c3ccccc3C2=O)o1 10.1%
CSc1nc(-c2ccccc2)nc(NC(=O)c2ccccc2)c1C(C)=O 5.31%
COC(=O)C1=C[C@@H](C(=O)OC)[C@@H]2C3=C(C(=O)[C@]2(CC(C)C)NC(=O)c2ccccc2)[C@H](C)n2c(=O)n(-c4ccccc4)c(=O)n2[C@@H]3C1 19.3%
C/C(=N\NC(=O)c1nnn(-c2nonc2N)c1-c1cccs1)c1cccnc1 -7.39%
CN1C(=O)N(C)c2cccc3cccc1c23 21.8%
CC1N(C)c2cccc3cccc(c23)N1C 32.1%
OC(COCc1ccc2c(c1)OCO2)CN1CCCCC1 (stereo not given) 4.66%
COc1ccc(S(=O)(=O)NNC(=O)Cc2csc(C)n2)cc1[N+](=O)[O-] 10.2%
CCN1CCN(c2cc(C)c3cc(NC(=O)Cc4ccc(OC)c(OC)c4)ccc3n2)CC1 2.02%
CC1C(=O)OC(c2ccc(Br)cc2)C(C)(C)C1=O (stereo not given) 29.1%
CCOc1ccc2c(c1)C(c1ccccc1)=NNC(c1ccccc1)=N2 4.86%
CCc1nc(SCC(=O)Nc2ccc(N(C)C)cc2)c2ccccc2n1 18.1%
CC(C)c1ccc(NC(=O)CSc2nc3c(c(=O)[nH]2)CCC3)cc1 10.4%
CC(=O)Nc1ccc(NC(=O)CSc2nc3nc(C)cc(C)c3c(=O)[nH]2)cc1 9.68%
O=C(CSc1nc2c(c(=O)[nH]1)CCC2)Nc1ccc(F)cc1 22%
CCN(c1ccc(NC(=O)CSc2nnc3nc(C)cc(C)n23)cc1)C(C)C 36%
CCN(CC)c1ccc(NC(=O)CSc2nc(C)cc(=O)[nH]2)cc1 35.5%
Cc1cc(C)c2c(=O)[nH]c(SCC(=O)Nc3ccc(N(C)C)cc3)nc2n1 31.4%
Cc1cc(C)n2c(SCC(=O)Nc3ccc(F)cc3)nnc2n1 8.2%
Cc1ccc([N+](=O)[O-])cc1NC1CC(O)C(CO)O1 (stereo not given) 3.41%
CN(C)CCN(C(=O)c1ccc(S(=O)(=O)N2CCc3ccccc32)cc1)c1nc2ccc(F)cc2s1 14.4%
Cc1ccc(S(=O)(=O)/C(C#N)=C/c2c(N3CC(C)OC(C)C3)nc3c(C)cccn3c2=O)cc1 (stereo not given) 23.9%
COc1cc2c(cc1OC)CN(C(=O)/C=C/c1cc(OC)c(OC)c(OC)c1)CC2 7.46%
O=C(N/N=C\c1ccc(OC(=O)c2ccco2)cc1)c1ccc(Cl)cc1 11.3%
O=C(N/N=C/c1ccc(OC(=O)c2ccco2)cc1)c1ccncc1 15.9%
C=CCc1ccccc1OCC(O)Cn1ccnc1C (stereo not given) 10.2%
CC(C)c1cc(=O)oc2c3c4c(cc12)CCCN4CCC3 4.43%
O=c1ccc2cc3c4c(c2o1)CCCN4CCC3 3.45%
CCc1ccc(NC(=O)[C@H](NC(=O)[C@@H]2Cc3ccccc3CN2)c2ccccc2)cc1 7.36%
CCCc1c(C(=O)N/N=C/C(C)=C/c2ccccc2)nnn1-c1nonc1N 15.4%
O=C(Cn1nnc(-c2ccc(NC(=O)c3ccccc3F)cc2)n1)NCc1ccc(F)cc1 16.3%
CCc1nnc(NC(=O)Cn2c(=O)oc3ccccc32)s1 1.21%
CCCc1nnc(NC(=O)Cn2c(=O)oc3ccccc32)s1 3.95%
N/C(=N\NS(=O)(=O)c1ccccc1)c1ccccn1 16.4%
Cc1nnc(NC(=O)CSc2nnc(C)n2Cc2ccccc2)s1 -83.7%
COC(=O)Nc1ccc([N+](=O)[O-])cc1OC 3%
COc1ccc(OC(=O)Nc2ccc([N+](=O)[O-])cc2OC)cc1 0.1%
COc1cccc(/C=N/Nc2ncnc3c2ncn3Cc2ccccc2)c1O 18.1%
Oc1cccc(/C=N/Nc2ncnc3c2ncn3Cc2ccccc2)c1 10.2%
CCc1nn(CC(=O)N2CCC(C(N)=O)CC2)c(=O)c2cc3occc3n12 5.76%
CCCCC(=O)N1C/C=C\[C@H](c2ccc(OC)cc2)N(Cc2ccc(F)cc2)C(=O)[C@@H]1C -1.49%
Cc1c(C(=O)OCC(=O)NCc2ccccc2)oc2ccccc12 13.4%
COC(=O)c1ccccc1NC(=O)c1cnn2c(C)cc(C)nc12 -5.22%
COc1ccc(/C=C/c2nc3ccccc3c(=O)n2-c2cccc(C(=O)O)c2)cc1 12.5%
CCn1c(/C=C/c2cc(Br)ccc2O)nc2ccccc2c1=O 27%
O=C(O)c1ccc(-n2c(/C=C/c3ccccc3)nc3ccccc3c2=O)cc1 13.9%
CCn1c(/C=C/c2ccc(O)cc2)nc2ccccc2c1=O 26.9%
CC(C)c1ccc(NC(=O)CSc2nc(-c3ccccc3F)nc3nc[nH]c23)cc1 3.55%
CCOc1ccc(CCNC(=O)CCC(=O)Nc2ccc3nc(N4CCN(C)CC4)cc(C)c3c2)cc1OCC 2.93%
O=C(CCl)N1c2ccccc2CCc2ccccc21 8.1%
O=C(CN1CCCCC1)N1c2ccccc2CCc2ccccc21 0.59%
Cc1cc(NS(=O)(=O)Cc2ccccc2)no1 3.2%
CCCN(C(=O)c1ccc(N(C)S(=O)(=O)c2ccc(C)cc2)cc1)C1CCS(=O)(=O)C1 (stereo not given) 11%
Cc1ccc(C)c(NS(=O)(=O)c2ccc(OCC(=O)N3CCOCC3)cc2)c1 4.78%
COc1cc(C(=O)OCCN2CCCCC2)ccc1O 29.6%
COc1cc(C(=S)N2CCCCC2)ccc1O 29.3%
O=C(NCCOc1ccccc1)C1CCC(=O)N(CCc2ccccn2)C1 (stereo not given) 5.44%
CN(C)c1ccc(C2/C(=C(/O)c3ccc(Br)cc3)C(=O)C(=O)N2C)cc1 (stereo not given) 8.15%
CC(C)C[C@H](NC(=O)[C@@H]1Cc2c([nH]c3ccccc23)C2c3ccccc3C(=O)N21)C(=O)NCC1CCCO1 (stereo not given in full) 8.64%
